# Assay outcomes from PubChem.
# Shown are actives, neighbours in structure and some others; about 2.3% of the full set was active somewhere.
# Peg3 imprint – qHTS Assay for Compounds that Induce Erasure of Genomic Imprints; mouse ES Peg3-LacZ reporter, beta-gal luminescence, 40 h; 110,000 compounds, 0.02% hits; Potency, µM (highest dose often 60.7 µM), actives largely listed as activators
#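 Readout: BetaGlo luminescence (5 min, room temp) for LacZ from the normally silent maternal Peg3 allele in female Peg3LacZ-Neo ES cells. Cells 300/well, 40 h, 37C, 5% CO2. Data normalized per plate to negative controls.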
# p53ts 39C tox – qHTS Screen for Compounds that Selectively Target Cancer Cells with p53 Mutations: Cytotoxicity of p53ts Cells at the Nonpermissive Temperature | H1299-p53A138V viability at 39C, ATP luminescence, 24 h | Potency, µM (highest dose often 46.1 µM), hits mostly cytotoxic | 130,000 compounds, 1.5% hits | AID 902, 2007; note: nearly all actives have a fitted effect of over 55% in size
# IkB sig inh – IkB Signaling; ABC-DLBCL IkBa-CBG/CBR dual luciferase ratio, 4 h; response scale: scaled: untreated 0%, proteasome inhibitor 100%; Potency, µM (titrated, usually from 57.1 µM); 110,000 compounds, 0.04% hits; AID 445, 2006; active = well fitted curve in the direction sought with a large enough effect in the signal ratio, not every such curve was filed as active; inconclusive = small, poorly fitted or top-dose-only effect, or a change in a side signal; the % refers to the signal ratio;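 note: the direction sought is a rising ratio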
#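 In this assay, an IκBα–CBG68 fusion accumulates when IKK-driven degradation is blocked; native CBR normalizes for cell number. OCI-Ly3 cells were treated 4 h with compound and doxycycline, then green and red light read after Chroma-Glo addition.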
# p53ts 32C tox – qHTS Screen for Compounds that Selectively Target Cancer Cells with p53 Mutations: Cytotoxicity of p53ts Cells at the Permissive Temperature | H1299-p53A138V at 32C, ATP luminescence viability, 24 h | Potency, µM (series often up to 46.1 µM), hits mostly cytotoxic | 130,000 compounds, 0.93% hits; note: nearly all actives have a fitted effect of over 55% in size
#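 ATP-content luminescence (ATPlite) read-out after 24 h compound exposure at 32C in H1299-p53A138V cells (600/well). Tested up to 46 uM. Normalized to DMSO (0%) and 100 uM tamoxifen (100% killing); Hill-fit AC50.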
# ERK AVP block – qHTS Assay for Inhibitors of the ERK Signaling Pathway using a Homogeneous Screening Assay | Potency, µM (highest dose often 57.5 µM), most hits filed as inhibitors | HEK293-V1b, vasopressin-stimulated pERK AlphaScreen | 72,000 compounds, 0.99% hits; note: nearly all actives have a fitted effect of over 55% in size
#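 Overnight-seeded V1b-HEK293 cells in 1% FBS got compound, then vasopressin (25 nM final, 5 min, 37C), then lysis buffer. AlphaScreen detection of phospho-ERK; activity normalized to basal and full-stimulation controls.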
# Numbers stand for hits; n = inactive; u = inconclusive; x = no result shown; ! = repeats disagree; [ ] = another dose, or the depositor's remark. Unless noted, calls come from the whole dose curve; as a rule, active = well fitted curve in the direction sought with a large enough effect; inconclusive = small, poorly fitted or top-dose-only effect, or another doubt; inactive = no such curve, though single readings can be large; an effect the other way counts as inactive or inconclusive.
SMILES,Peg3 imprint,p53ts 39C tox,IkB sig inh,p53ts 32C tox,ERK AVP block
COc1ccc(/C=C/C(=O)Nc2ccc(Cl)c(Cl)c2)cc1,n[10.9 µM],u,u,n,x
CN(C(=O)c1ccccc1C(=O)O)C1CC(C)(C)NC(C)(C)C1,n,n,n,n,x
NNc1nncc2ccccc12,n,10µM,n,7.9µM,n
FC(F)(F)c1ccccc1Cl,n,n,n,n[1.84 µM],n
Cc1cccc(N2CCN(C(=O)c3cn(CC(C)C)c(=O)c4c3c3ccccc3n4C)CC2)c1C,n[10.9 µM],n,u,n,x
COc1ccc(OC)c(CNC(=O)c2cc(-c3ccc(Cl)s3)nc3ccccc23)c1,n[10.9 µM],n,u,n,x
COc1ccc(CNC(=O)c2cc(-c3ccc(Br)s3)nc3ccccc23)cc1,n[10.9 µM],10µM,n,n,x
CCn1c(=NC(=O)c2ccc3c(c2)OCCO3)sc2c(C)ccc(OC)c21,n[10.9 µM],10µM,n,n,x
Cc1ccc(NC(=O)c2cc(S(=O)(=O)NC3CCCCCC3)ccc2F)cc1F,n[10.9 µM],n,u,u,x
CC(C)(C)OC(=O)[C@H](C1N[C@@H](C(=O)O)C(C)(C)S1)N1C(=O)c2ccccc2C1=O (stereo partly drawn),n[10.9 µM],x,x,x,x
NC(N)=N/N=C(\c1ccc(Cl)cc1)C1CC1,n[10.9 µM],n[9.22 µM],n[11.4 µM],n[9.22 µM],n[11.5 µM]
CCSc1nnc(NC(=O)c2ccccn2)s1,n,10µM,u,10µM,n
CN(c1ccccc1)S(=O)(=O)c1ccc(C(=O)Nc2nnc(-c3ccc(F)cc3)o2)cc1,n,u,n,n,n
C/C(CCC(=O)OC[C@@H]1O[C@H](C#Cc2ccccc2)C=C[C@@H]1Oc1ccc(C)cc1)=N/O[C@@H](C)c1cn([C@H]2COC[C@H]2O)nn1,x,n[9.22 µM],x,n[9.22 µM],n[11.5 µM]
Cc1cccc(CNc2cc(-c3ccccc3C)ncn2)c1,n,n,n[11.4 µM],n,10µM
CCC(CO)Nc1ncnc2c1cnn2-c1ccc(C)cc1 (stereo not drawn),n[10.9 µM],16µM,u,u,x
COc1ccc(C(=O)Nc2cc(OC)cc(OC)c2)cc1,n,u,u,13µM,n
CCOC(=O)c1cnc(-n2nc(C)cc2C)nc1N(C)C,n,2µM,n,3.16µM,n
CCOc1ccc(NC(=O)c2sc3nc(-c4ccc(OC)cc4)cn3c2C)cc1,n[10.9 µM],n,n,n,x
O=C(Cc1cc(=O)[nH]c(=O)[nH]1)NCC1CCCO1 (stereo not drawn),n,20µM,u,n,x
Cc1nc2ccccc2c2oc(C(=O)N3CCc4ccccc4C3)cc12,n,20µM,u,u,7.94µM
COc1ccccc1CNc1ncnc2ccc(-c3ccccc3C#N)cc12,n,n,n[11.4 µM],n,25.1µM
O=C(Nc1ccc2c(c1)OCO2)c1cccc(F)c1,n,n,n,u,n
COc1cc(C(=O)O[C@@H]2CC(C)=CC[C@@]3(C)CC[C@](O)(C(C)C)[C@H]23)ccc1O,x,x,n[11.4 µM],x,x
Cn1cc(C(=O)N2CCN(c3cccc(C(F)(F)F)c3)CC2)c2c3ccccc3n(C)c2c1=O,n[10.9 µM],12.6µM,u,n,x
SMILES,Peg3 imprint,p53ts 39C tox,IkB sig inh,p53ts 32C tox,ERK AVP block
Cc1cc(C)c(NC(=O)Cn2nnc3sc4c(c3c2=O)CCC(C(C)(C)C)C4)c(C)c1 (stereo not drawn),n[10.9 µM],13µM,n,u,x
CC(=O)[C@H]([C@@H](c1ccccc1)N1CCOCC1)N1CCOCC1,x,n[9.22 µM],n[11.4 µM],n[9.22 µM],n[11.5 µM]
Cc1nc(Nc2nc3ccccc3o2)nc2c1CCC2,n,15.8µM,n,12.6µM,n
Cc1cccc(NC(c2cccc(Cl)c2)c2ccc3cccnc3c2O)n1 (stereo not drawn),n[10.9 µM],12.6µM,u,n,x
O=C(CSc1nc(-c2ccccc2)[nH]c1-c1ccccc1)Nc1ccc2c(c1)OCO2,n[10.9 µM],u,u,u,x
COc1ccccc1NC(=O)CSc1nnc(-c2ccc(C)cc2)o1,n,6.3µM,u,7.9µM,n
CCc1ccc(S(=O)(=O)Nc2ccc(O)c(C(=O)O)c2)cc1,x,n,x,n,x
O=C(O)c1c2c(c(O)c3c1CN(C1CCCCC1)CO3)OCN(C1CCCCC1)C2,n[10.9 µM],n[9.22 µM],n[11.4 µM],n[9.22 µM],n[11.5 µM]
CCS(=O)(=O)c1ncc(Cl)c(C(=O)Nc2ccc(S(=O)(=O)N(C)c3ccccc3)cc2)n1,n[10.9 µM],3.2µM,u,u,x
CCCOc1ccc(N2C(=O)CC(SCCN)C2=O)cc1 (stereo not drawn),n,10µM,n,13µM,n
CC(C)Nc1ncnc2c1cnn2-c1ccc(Cl)cc1,n,16µM,u,13µM,x
CCOc1ccc2nc(NC(=O)Nc3cccs3)sc2c1,n,10µM,u,16µM,32µM
CC(=O)[C@H]1CC[C@@H]2[C@]1(C)CC=C1[C@]23C=C[C@]2(C[C@H](O)CC[C@@]12C)[C@H](C(=O)O)[C@@H]3C(=O)O,x,n[9.22 µM],n[11.4 µM],n[9.22 µM],n[11.5 µM]
CC(C)c1ccc(Cc2cn3cc(-c4cc5ccccc5oc4=O)nc3s2)cc1,n[10.9 µM],n,u,n,x
O=C(N/N=C/c1ccccc1O)c1cc(-c2ccccc2)n[nH]1,x,15.8µM,x,n,x
O[C@@H](c1cc(-c2ccc(Cl)cc2)nc2ccccc12)C1CCCCN1 (stereo partly drawn),n[10.9 µM],x,x,x,x
O=C(NCc1cccs1)C1CCC(CNS(=O)(=O)c2ccc(Br)s2)CC1 (stereo not drawn),n,n,n,n,n
Fc1ccc(Cc2cn3cc(-c4ccc(F)cc4)nc3s2)cc1,n[10.9 µM],7.94µM,u,u,x
O=C1/C(=C/Nc2ccc3c(c2)OCO3)CCc2ccccc21,n,6.31µM,u,3.98µM,u
Cc1ccc(NC(=O)c2ccccc2F)nc1,x,u,u,u,n
CC(C)C12CC[C@@]3(CC[C@H]4[C@@](C)(CCC[C@]4(C)C(=O)O)[C@@H]3C1)[C@@H](CN)C2,n[10.9 µM],n[9.22 µM],n[11.4 µM],n[9.22 µM],n[11.5 µM]
CC1=C(C(=O)Nc2ccc(C)cc2C)C(c2cc(Br)ccc2F)n2ncc(C(=O)Nc3ccc(C)cc3)c2N1 (stereo not drawn),n[10.9 µM],13µM,u,u,x
O=C(c1cc2ccccc2oc1=O)N1CCN(c2ccc(N3CCOCC3)nn2)CC1,n,u,n,u,n
O=C(Cc1cc(=O)[nH]c(=O)[nH]1)NCCN1CCOCC1,n,u,n,13µM,x
O=C(O)CCC(=O)c1cccc2ccccc12,n,n,n,n,n
SMILES,Peg3 imprint,p53ts 39C tox,IkB sig inh,p53ts 32C tox,ERK AVP block
CCN(CC)S(=O)(=O)c1cccc(-c2nnc(SCC(=O)NCCC3=CCCCC3)n2N)c1,n,n,u,n,40µM
CS(=O)(=O)Nc1cccc(-c2ccc3ncnc(NCc4cccs4)c3c2)c1,n,n,n[11.4 µM],n,15.8µM
N=c1ccn2c(n1)O[C@@H]1[C@@H](O)[C@H](CO)O[C@H]12,x,n,n,n,n
CN1CCN(c2ccc3nc(-c4ccc5nc(-c6ccc(O)cc6)[nH]c5c4)[nH]c3c2)CC1,n[10.9 µM],n[9.22 µM],n[11.4 µM],n[9.22 µM],n[11.5 µM]
C[C@H](NC(=O)/C(C#N)=C/c1ccc(O)c(O)c1)c1ccccc1,n,n,u,n,10µM
CCc1nc(-c2cc(S(=O)(=O)N3CCN(c4ccccc4F)CC3)ccc2OC)no1,n[10.9 µM],n,n,n,x
CCN(CC)S(=O)(=O)c1nnc(NC(=O)COc2ccc(Cl)cc2)s1,n[10.9 µM],16µM,u,u,x
